Test systems include HCT-15 colon; HT29 colon; SNB-75 CNS; SNB-19 CNS; U251 CNS; PC-3 prostate; SK-MEL-5 melanoma; UACC-62 melanoma; SK-MEL-28 melanoma; LOX IMVI melanoma.
What all share (assay): NCI-60 one-dose screen, 48 h (100 = growth as untreated, 0 = no growth, -100 = all killed)
Holding throughout (conditions): 10 µM unless noted

The panel holds about 83,000 compounds, 20% with a hit somewhere; the sample as a whole holds those more often.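 Activity criterion: percent growth below 10, measured after cells in 96-well plates were exposed to a single compound concentration for 48 hours.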 A number with no mark means an inactive call. Active and inactive are the calls of the source.

For `C=C(C)[C@@H]1CC[C@]2(C)[C@H](CC=C3[C@@H]4CC(C)(C)CC[C@]4(C=O)CC[C@]32C)[C@@]1(C)CCCN`, the growth in the experiment on HCT-15 colon is 42.1%; with HT29 colon, 7.12% (active); in the experiment on SNB-75 CNS, 87.8%; in the experiment on SNB-19 CNS, 89.1%; in the experiment on U251 CNS it was 69.6%; with PC-3 prostate it was 47.5%. Besides, the growth in the experiment with SK-MEL-5 melanoma was 83%; in the experiment with UACC-62 melanoma it was 87.8%; in the experiment with SK-MEL-28 melanoma, 89.4%.
`N=C(N)N=Nc1ccc(O)cc1`: the growth with HCT-15 colon was 45.9% [100 µM]; with HT29 colon, 31.9% [100 µM]; in the experiment on SNB-75 CNS, 56.3% [100 µM]; in the experiment with SNB-19 CNS, 56.8% [100 µM]; in the experiment on U251 CNS, 40.5% [100 µM]; in the experiment with PC-3 prostate, 38.1% [100 µM]. The growth in the experiment on SK-MEL-5 melanoma is 85.9% [100 µM]; in the experiment on UACC-62 melanoma, 86.6% [100 µM]; with SK-MEL-28 melanoma it was 104% [100 µM].
As to `CC1(C)C=CC[C@]2(C)[C@H]3CC[C@@H]4[C@H]5[C@H](C(=O)/C=C/c6cccnc6)CC[C@]5(CO)CC[C@@]4(C)[C@]3(C)CC[C@@H]12`, the growth is -61.7% (active) with HCT-15 colon; -28% (active) in the experiment on HT29 colon; -89.8% (active) in the experiment with SNB-75 CNS; -90.4% (active) in the experiment with SNB-19 CNS; -90.8% (active) in the experiment with U251 CNS; -41.1% (active) in the experiment with PC-3 prostate. Also, the growth with SK-MEL-5 melanoma was -99.3% (active); in the experiment on UACC-62 melanoma, -63.2% (active); with SK-MEL-28 melanoma, -92% (active).
Take `COc1cc(-c2cc(-c3nc4ccc(F)cc4[nH]3)[nH]n2)cc(OC)c1OC`: the growth in the experiment on HCT-15 colon is 24.1%; with HT29 colon, 69.3%; with SNB-75 CNS, 15.2%; in the experiment with SNB-19 CNS it was 70.8%; in the experiment with U251 CNS it was 46.2%; with PC-3 prostate, -18.1% (active). For the same compound, the growth in the experiment with SK-MEL-5 melanoma was -50.2% (active); in the experiment with UACC-62 melanoma it was -25.4% (active); with SK-MEL-28 melanoma, 7.54% (active).
For `CN1CCN(CCOc2ccc(-c3cnc4c(-c5cccc(F)c5)cnn4c3)cc2)CC1`, the growth was 2.6% (active) with HCT-15 colon; 4.57% (active) in the experiment with HT29 colon; 88.1% with SNB-75 CNS; 83.9% in the experiment with SNB-19 CNS; 46.6% in the experiment with U251 CNS; 51.2% in the experiment with PC-3 prostate. Also, the growth was 72% in the experiment on SK-MEL-5 melanoma, 78.3% in the experiment on UACC-62 melanoma and 92.1% with SK-MEL-28 melanoma.
Turning to `COC(=O)[C@]12CC[C@@H](C(/C=C/c3cccnc3)=N/O)[C@@H]1[C@H]1CC[C@@H]3[C@@]4(C)CC(=C/c5cccnc5)/C(=N/O)C(C)(C)[C@@H]4CC[C@@]3(C)[C@]1(C)CC2`, the growth with HCT-15 colon was 23.4%; in the experiment on HT29 colon, 32.8%; in the experiment with SNB-75 CNS it was 22.8%; in the experiment with SNB-19 CNS, 71.9%; with U251 CNS it was 52.9%; in the experiment on PC-3 prostate, 20.8%. Moreover, the growth with SK-MEL-5 melanoma was -21.5% (active); with UACC-62 melanoma, 15.7%; in the experiment with SK-MEL-28 melanoma it was 50.8%.
In the case of `COc1cccc(-c2nn(-c3ccccc3)cc2-c2ccnc(NCCNS(=O)(=O)c3ccccc3)c2)c1`, the growth with HCT-15 colon was 20.3%; with HT29 colon it was 16.9%; with SNB-75 CNS it was 67.7%; in the experiment on SNB-19 CNS it was 42.6%; in the experiment on U251 CNS, 34.8%; in the experiment with PC-3 prostate it was 17.5%. Also, the values for the growth in the experiment on SK-MEL-5 melanoma and in the experiment on LOX IMVI melanoma were 17.1% and 41%, respectively.
With `COC(=O)[C@]12CC[C@@H](C)[C@H](C)[C@@H]1C1=CC[C@@H]3[C@@]4(C)C=C(O)C(=O)C(C)=C4CC[C@@]3(C)[C@]1(C)CC2`, the growth is 25.2% in the experiment with HCT-15 colon; 11.7% in the experiment with HT29 colon; 63% with SNB-75 CNS; 59.9% in the experiment with SNB-19 CNS; 43.4% in the experiment on U251 CNS; 12.7% with PC-3 prostate. Besides, the growth in the experiment on SK-MEL-5 melanoma is 29.5%; with LOX IMVI melanoma it was 16.5%.
With `C=C1C(=O)O[C@H]2[C@H]1CC/C(Cn1cc(-c3ccc(OC)cc3)nn1)=C\CC[C@@]1(C)O[C@@H]21`, the growth was -71.4% (active) with HCT-15 colon; -82% (active) with HT29 colon; 91.4% with SNB-75 CNS; 69.5% in the experiment with SNB-19 CNS; 23% in the experiment with U251 CNS; 39.4% with PC-3 prostate. For the same compound, the growth in the experiment on SK-MEL-5 melanoma is 41.8%; in the experiment on LOX IMVI melanoma, -79.3% (active).
Take `CC(=O)O[C@@H]1CCN2C(=O)N(C)c3ccccc3[C@@H]2C1`: the growth is 103% in the experiment on HCT-15 colon; 104% in the experiment on HT29 colon; 89% in the experiment with SNB-75 CNS; 98.3% in the experiment with SNB-19 CNS; 102% in the experiment with U251 CNS; 89.1% with PC-3 prostate. The growth with SK-MEL-5 melanoma was 104%; in the experiment on LOX IMVI melanoma it was 98.6%.
Turning to `COc1cccc(-c2nn(-c3ccccc3)cc2-c2ccnc(NCCCNS(=O)(=O)c3ccccc3)c2)c1`, the growth is 26.5% in the experiment on HCT-15 colon; 19% with HT29 colon; 62.1% in the experiment on SNB-75 CNS; 47.9% in the experiment on SNB-19 CNS; 34% in the experiment on U251 CNS; 15.7% in the experiment with PC-3 prostate. The growth in the experiment on SK-MEL-5 melanoma was 11.3%; in the experiment on LOX IMVI melanoma it was 33.1%.
Regarding `COc1ccc(O)c(-c2cc(-c3ccc(Cl)cc3)c(C#N)c(=O)[nH]2)c1`, the growth with HCT-15 colon is 66.5%; in the experiment on HT29 colon it was 75.7%; in the experiment on SNB-75 CNS it was 62.7%; with SNB-19 CNS it was 69.7%; in the experiment on U251 CNS, 46.6%; in the experiment with PC-3 prostate, 55.6%. Further, the growth with SK-MEL-5 melanoma was 57.7%; in the experiment on LOX IMVI melanoma it was 63.2%.
`N#CCCCCCn1c2ccccc2c2c3[nH]c(=O)[nH]c(=O)c3c3c4ccccc4n(CCCCCC#N)c3c21`: the growth in the experiment on HCT-15 colon was 86.6%; in the experiment on HT29 colon it was 27%; in the experiment on SNB-75 CNS, 26.3%; with SNB-19 CNS, 55.6%; with U251 CNS, 28.9%; with PC-3 prostate, 64.3%. Also, the growth in the experiment on SK-MEL-5 melanoma was 28.6%; in the experiment with LOX IMVI melanoma, 31.9%.
As for `CCc1ccccc1NC(=O)c1sc2nc3c(cc2c1N)CCCC3`, the growth was 28.1% in the experiment on HCT-15 colon; 13.5% in the experiment with HT29 colon; 12.3% with SNB-75 CNS; 37.6% in the experiment on SNB-19 CNS; 27.8% in the experiment with U251 CNS; 52.9% with PC-3 prostate. Besides, the results for the growth with SK-MEL-5 melanoma and with LOX IMVI melanoma were 34.8% and 36.5%, respectively.

These data come from PubChem BioAssay (NCI).
